From PubChem
This is one part of a sample in which hits are shown more often than they occur.
Tgondii IFNg = T. gondii growth inhibition with IFN-gamma, primary screen, cell-based; Toxoplasma gondii growth in IFN-gamma-treated host cells; hits give low values; activity change, negative = inhibition, % (concentration not given with the values); 69,000 tested, 3.8% active; AID 1259416, 2018; in the data active = activity change below about -70%, passing the limit was not always enough;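 note: host cells are HeLa cells infected with Toxoplasma gondii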
Numbers without * were called inactive; ! = a repeat was not active.

Screening CCCN(CCC)S(=O)(=O)c1ccc(C(=O)NCCc2ccc(OC)c(OC)c2)cc1 returned Tgondii IFNg -47.
`CNCCC=C1c2ccccc2C=Cc2ccccc21` gave Tgondii IFNg 16.
CN(C)CCSC(=S)NC1CCCCCCC1 was read as Tgondii IFNg 42.
For CN(C)Cc1ccccc1Cn1cncc1-c1cnn(C2CCCCC2)c1 the results were Tgondii IFNg 3.
`Cc1nccn1CC1(O)CCN(C(=O)CCN2CCc3ccccc32)CC1` gave Tgondii IFNg 104.
COc1ccc(-c2nc3c(s2)CN(S(=O)(=O)c2ccc(C)c(C)c2)CC3)cc1OC was read as Tgondii IFNg -98*.
COc1ccc(-c2nc3c(s2)CN(S(=O)(=O)c2ccc(CC(C)C)cc2)CC3)cc1 was read as Tgondii IFNg 11.
Nc1ccccc1Nc1nc2ccccc2[nH]1 was read as Tgondii IFNg -17.
Screening CCCCCCOc1ccccc1C(N)=O returned Tgondii IFNg 10.
`COc1cccc(-c2ccc3c(c2)O[C@@H](CN(C)Cc2cccnc2)[C@H](C)CN([C@H](C)CO)S3(=O)=O)c1` gave Tgondii IFNg -64.
Screening Fc1ccc(CNC(=S)NC(Cc2ccccc2)c2ccccc2)cc1 (stereo not drawn) returned Tgondii IFNg -94*.
CC(C)Cn1c(CN(C)Cc2ncc[nH]2)nc2ccccc21 was read as Tgondii IFNg -84*.
Screening CC(C)(CNC(=O)CC1NC(=O)N(c2ccccc2)C1=O)c1cccc(F)c1 (stereo not drawn) returned Tgondii IFNg -3.
`Cc1n[nH]c(C)c1CCC(=O)N1C[C@@H]2[C@@H]3CC[C@@H](C3)[C@@H]2C1` gave Tgondii IFNg 6.
Screening CN(C)C(=O)c1ccc(-c2ccc([C@@H]3[C@H]4CN(C(=O)CC5CC5)CC(=O)N4[C@H]3CO)cc2)cc1 returned Tgondii IFNg 24.
Screening CCCSc1ccc2nc(NC(=O)OC)[nH]c2c1 returned Tgondii IFNg -78*!.
O=c1[nH]nc(CCc2ccccc2)n1-c1ccc2c(c1)OCO2 was read as Tgondii IFNg 10.
For Cc1cc(C)cc(NC(=O)c2nc(Nc3ccccc3)c3ccccc3n2)c1 the results were Tgondii IFNg 5.
Screening CC(C)CCNC(=O)Cn1ncc2c(N3CCC(C)CC3)ncnc21 returned Tgondii IFNg 131.
Screening CCOc1ccc(-c2nc(Cn3c(=O)c4cccnc4n(-c4ccccc4)c3=O)c(C)o2)cc1 returned Tgondii IFNg 8.
COc1ccccc1C(=O)N1CCN(S(=O)(=O)c2cc3c4c(c2)CCN4C(=O)CC3)CC1 was read as Tgondii IFNg 31.
`CN1CCN([C@H]2CN(Cc3cn[nH]c3-c3cccc(F)c3)C[C@@H]2O)CC1` gave Tgondii IFNg -3.
`COc1ccc([C@H]2CC=CC[C@H](C)Oc3ccccc3C(=O)N(C)[C@@H](C(C)C)C(=O)N2)c(OC)c1` (mixture of isomers) gave Tgondii IFNg -11.
`CCC(CC)C(=O)N1CCCn2cnc(CN3CCCC3=O)c2C1` gave Tgondii IFNg 2.
`Cn1c(CNC(=O)C2CCC2)nc2c1CN(C(=O)NCc1ccccc1)CC2` gave Tgondii IFNg -36.
Screening C[C@H](CO)N1C[C@H](C)[C@H](CN(C)C(=O)Nc2cccc(F)c2)Oc2cc(C#CC3(O)CCCC3)ccc2S1(=O)=O returned Tgondii IFNg -7.
For O=C(CSc1n[nH]c(=O)n1-c1ccccc1C(F)(F)F)c1ccc(F)cc1 the results were Tgondii IFNg -29.
CS(=O)(=O)c1ccc(C(=O)Nc2ccccc2)cc1 was read as Tgondii IFNg 49.
Screening O=C1c2ccccc2C(=O)N1CCCSc1nccn1-c1cc(Cl)ccc1Cl returned Tgondii IFNg -3.
For O=C(Cc1ccccc1)Nc1nccs1 the results were Tgondii IFNg -4.
For O=C(c1cccc(OC2(C(=O)O)CCSCC2)c1)N1CCOCC1 the results were Tgondii IFNg 2.
`COCC(=O)N1CCCC1c1nnn2cc(-c3cccc(OC)c3)ccc12` (stereo not drawn) gave Tgondii IFNg -17.
`CCCCCCCCCc1nc2c(=O)[nH]c3ccccc3c2o1` gave Tgondii IFNg 4.
Screening CCOc1ccc(-c2nc3c(s2)CN(C(=O)Nc2ccc(C)cc2)CC3)cc1 returned Tgondii IFNg -66.
CC(C)n1nc(-c2ccc3oc(N)nc3c2)c2c(N)ncnc21 was read as Tgondii IFNg -83*.
For CC1=NC2(CCN(C(=O)c3coc(COc4cccc(F)c4)n3)CC2)C(=O)N1 the results were Tgondii IFNg 36.
Cc1nc(-c2ccccc2)sc1CCNS(=O)(=O)c1ccccc1 was read as Tgondii IFNg 369.
`COc1ccc(-c2nc(C)c(CCNC(=O)c3ccc(Cl)cc3)s2)cc1` gave Tgondii IFNg 314.
Fc1ccc(-c2nnc(-c3nc(NCc4ccco4)c4ccccc4n3)o2)cc1 was read as Tgondii IFNg -86*.
`Cc1ccccc1NC(=O)CN(c1cc(Cl)ccc1C)S(C)(=O)=O` gave Tgondii IFNg -39.
For Cc1ccc(CN2C[C@H]3[C@H](C(=O)NCC(C)C)CCS(=O)(=O)[C@H]3C2)cc1 the results were Tgondii IFNg -27.
COc1ccc(OC)c(-c2nccn2-c2ccc3nc(C)[nH]c3c2)c1 was read as Tgondii IFNg -18.
Screening COc1cc2c(Oc3ccc(NC(=O)C4(C(=O)Nc5ccc(F)cc5)CC4)cc3F)ccnc2cc1OCCCN1CCOCC1 returned Tgondii IFNg -68.
`Cc1ccc(C2(O)CCN(C(=O)C(Cc3cnc[nH]3)n3cccc3)CC2)nc1` (stereo not drawn) gave Tgondii IFNg 10.
`O=C(O)CN(CCN(CC(=O)O)CC(=O)O)CC(=O)O` gave Tgondii IFNg 7.
`Cc1ncc(C(=O)NCc2ccccc2)c(C2CCCCN2CC(=O)Nc2cc(C)on2)n1` (stereo not drawn) gave Tgondii IFNg 2.
Screening CCn1nc(CNC(=O)c2cccc(C3CCNC3)c2)c2ccccc21 (stereo not drawn) returned Tgondii IFNg -86*.
Screening COCC(=O)N1CCc2c([nH]c3ccccc23)C1c1ccc(Cl)cc1 (stereo not drawn) returned Tgondii IFNg -16.
`O=C(NCc1nc(-c2ccncc2)n[nH]1)Nc1ccccc1C(F)(F)F` gave Tgondii IFNg -20.
Screening CCOc1ccc(Nc2nc3ccccc3nc2Nc2ccc(OCC)cc2)cc1 returned Tgondii IFNg -100*.
`COc1ccc(-c2cnc(N)cn2)cc1Cl` gave Tgondii IFNg -88*.
`O=C(NCCc1csc(-c2ccc(Cl)cc2)n1)c1ccccc1C(F)(F)F` gave Tgondii IFNg 63.
For Cc1cc(C)n(Cc2nc(-c3ccc(NC(=O)c4ccc(C)c(C)c4)cc3)oc2C)n1 the results were Tgondii IFNg -88*.
For CC(=O)OCC(=O)[C@H]1CCC2C3CCC4=CC(=O)CC[C@]4(C)C3CC[C@@]21C (stereo partly drawn) the results were Tgondii IFNg -30.
Screening O=S1(=O)CCC(S(=O)(=O)N2CCCCCC2c2cc(-c3ccc(F)cc3)on2)C1 (stereo not drawn) returned Tgondii IFNg -20.
